Measurements reported in PubChem BioAssay (NCI).
This is part of a sample that, as a whole, favours compounds with a hit. Of some 83,000 tested, about 20% had one in any assay.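 Activity criterion: percent growth below 10, measured after cells in 96-well plates were exposed to a single compound concentration for 48 hours.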 Values without a mark were called inactive. Calls of active or inactive are those of the source.

Assays:
Assay in all cases: NCI-60 one-dose screen, 48 h (100 = growth as untreated, 0 = no growth, -100 = all killed)
HT29 colon = conditions: 10 µM unless noted
SNB-75 CNS = conditions: 10 µM
SNB-19 CNS = conditions: 10 µM unless noted
U251 CNS = conditions: 10 µM unless noted
PC-3 prostate = conditions: 10 µM unless noted
SK-MEL-5 melanoma = conditions: 10 µM unless noted
UACC-62 melanoma = conditions: 10 µM unless noted
LOX IMVI melanoma = conditions: 10 µM unless noted
SK-MEL-28 melanoma = conditions: 10 µM unless noted
SK-MEL-2 melanoma = conditions: 10 µM unless noted
SN12C renal = conditions: 10 µM unless noted
UO-31 renal = conditions: 10 µM unless noted
TK-10 renal = conditions: 10 µM unless noted
ACHN renal = conditions: 10 µM unless noted
CAKI-1 renal = conditions: 10 µM unless noted
A498 renal = conditions: 10 µM unless noted
CCRF-CEM leukemia = conditions: 10 µM unless noted
MOLT-4 leukemia = conditions: 10 µM unless noted
EKVX NSCLC = conditions: 10 µM unless noted
HCT-15 colon = conditions: 10 µM unless noted

Row | SMILES | growth (HT29 colon) | growth (SNB-75 CNS) | growth (SNB-19 CNS) | growth (U251 CNS) | growth (PC-3 prostate) | growth (SK-MEL-5 melanoma) | growth (UACC-62 melanoma) | growth (LOX IMVI melanoma) | growth (SK-MEL-28 melanoma) | growth (SK-MEL-2 melanoma) | growth (SN12C renal) | growth (UO-31 renal) | growth (TK-10 renal) | growth (ACHN renal) | growth (CAKI-1 renal) | growth (A498 renal) | growth (CCRF-CEM leukemia) | growth (MOLT-4 leukemia) | growth (EKVX NSCLC) | growth (HCT-15 colon)
1 | COC(=O)c1cc(=O)nc(N/N=C/c2ccco2)s1 | 106% | 96.2% | 105% | 104% | 95.7% | 99.6% | 106% | 101% | 104% | 117% | 102% | 87.5% | 118% | 104% | 105% | 99.5% | 95.6% | 94.9% | – | –
2 | S=c1[nH]nc(-c2cc3ccc2CCc2ccc(cc2)CC3)n1-c1ccccc1 | 90.8% | – | 93.3% | 94.5% | 83.9% | 96.5% | 76.2% | 98% | 98.8% | 105% | 91.4% | 92.9% | -61.5% (active) | 100% | 87.2% | 90.2% | 95.8% | 92.7% | 93.4% | –
3 | CC1=NC2=CC=CC3=NC(C(Cl)(Cl)Cl)=NC(=N1)N23 | 60% | 56.2% | 84.5% | 74.3% | 86.3% | 88.4% | 69.5% | 80.6% | – | 86.6% | 86.7% | 63% | 112% | 61% | 61.3% | 81.9% | 70.1% | 4.18% (active) | 76.1% | –
4 | COc1ccc(-c2nc3sccn3c2/C=C/C(=O)c2cc(F)cc(F)c2)cc1 | 65.2% | 42.3% | 67.8% | 45.4% | 62.3% | 80.9% | 54.4% | 50.1% | 93% | 74.7% | 92.1% | – | 164% | 65.4% | 57.1% | 57.6% | 19.4% | 5.45% (active) | 88% | –
5 | O=C(/C=C/c1cc(-c2ccc3c(c2)OCO3)n[nH]1)c1ccc2c(c1)OCO2 | 100% | 101% | 72% | 75.7% | 74.6% | 98% | 97.4% | 87.6% | 109% | 96.6% | 88.9% | 74.5% | 106% | – | 95.1% | 93.3% | 72.9% | 83.4% | – | –
6 | OCc1ncc(-c2ccccc2)s1 | 102% | 78.8% | 98.5% | – | 89.4% | 105% | 106% | – | 132% | 113% | 121% | 97.9% | 110% | – | 81.8% | 116% | 90.6% | – | 87.8% | –
7 | COc1cc2c(cc1OCCCCCn1c3ccccc3c3ccccc31)N=C[C@@H]1CCCN1C2=O | -45.8% (active) | -11.3% (active) | -49.9% (active) | -58% (active) | -41.8% (active) | -100% (active) | -90.3% (active) | -64.8% (active) | -78.8% (active) | -65.7% (active) | -54.8% (active) | -75.8% (active) | -37.8% (active) | -63% (active) | 38.3% | -51.8% (active) | -0.543% (active) | -39.9% (active) | 46.6% | –
8 | CN(C)CCN1C(=O)c2ccc3c4c(ccc(c24)C1=O)C(=O)N(CCN=C=S)C3=O | – | -75.3% (active) | – | -95.7% (active) | -80.3% (active) | -98.8% (active) | -92.5% (active) | -82.3% (active) | -87.7% (active) | -75% (active) | -89.5% (active) | -95.4% (active) | -95.3% (active) | – | -80% (active) | -97.8% (active) | -50.6% (active) | -52.2% (active) | -95.2% (active) | -78.2% (active)
9 | c1ccc(-c2nnc(-c3ccccn3)s2)nc1 | 104% | 70.4% | 97.9% | – | 93.8% | 97.2% | 95.7% | – | 127% | 104% | 114% | 76.3% | – | – | 50.1% | 117% | 80.8% | 109% | 79.6% | –
10 | COC(=O)c1cccc2c1N(C)c1c(cccc1C(=O)OC)CC2 | – | 106% | – | 111% | 97.4% | 106% | 98.7% | 87.7% | 120% | – | 107% | – | 121% | 104% | 97.7% | 132% | 89% | 97.4% | 112% | 97.9%
11 | CC1=C(C#N)C(=O)NC(C)C1 (stereo not drawn) | – | 111% | – | 105% | 94.9% | – | 104% | 90.4% | – | – | 99.9% | 94.9% | 106% | 102% | 103% | 104% | 102% | 116% | 105% | 101%
12 | NC(=N\N=C/c1ccc(O)cc1)/C(N)=N\N=C/c1ccc(O)cc1 | 105% | 94.4% | 92.7% | 72.3% | 33.1% | 28.7% | 30.3% | 28.7% | 88.2% | 59% | 74.2% | 28.5% | 83.4% | – | 41.5% | 84.5% | 10.8% | -8.61% (active) | 65.5% | –
13 | O=C(CSc1nc2ccccc2[nH]1)Nc1ccc(-c2nc3ccccc3s2)c(Cl)c1 | 14.7% | -28.5% (active) | 65% | – | 26.3% | 23.4% | 49.3% | – | 0.271% (active) | 51.2% | 35.1% | 8.16% (active) | 30.1% | – | 26.9% | 71.8% | – | 81.3% | 27.1% | –
14 | C=C(C)[C@@H]1CC[C@]2(C(=O)N3CCNCC3)CC[C@]3(C)[C@H](CC[C@@H]4[C@@]5(C)C/C(=C/c6ccncc6)C(=O)C(C)(C)[C@@H]5CC[C@]43C)[C@@H]12 | 109% | 96.4% | 99.5% | 101% | 94.4% | 99.6% | 103% | 97.2% | – | 107% | 106% | 90.3% | 102% | 103% | 95.6% | 111% | 101% | 95.6% | – | –
15 | COP(=O)(OC)/C(=N\NS(=O)(=O)c1ccc(C)cc1)c1ccccc1 | – | – | 94.7% | 105% | 86.5% | 97.9% | 96.7% | 102% | 110% | 110% | 105% | 92.6% | 88% | 101% | 62.1% | 92.4% | 124% | 103% | 97.7% | 112%
16 | CCCCCc1cc[n+](CC(=O)c2ccc([N+](=O)[O-])cc2)cc1 | 21.5% | 89.6% | 87.9% | 48.4% | 59.5% | 22% | 91.1% | 45.9% | 106% | 49.3% | 90.9% | 72.1% | – | 103% | 113% | 101% | 89.2% | 100% | 72.8% | –
17 | Cc1cccc(/C=N/Nc2cc(C)c3cccc(C)c3n2)n1 | 84.9% | 119% | 92.7% | 78.6% | 51.6% | 66.2% | 87.1% | – | 94.8% | – | 94.6% | 76.5% | 111% | 92.1% | 98.3% | 97.7% | 74% | 67.9% | – | –
